Screens deposited in PubChem BioAssay by National Center for Advancing Translational Sciences (NCATS).
SW480 rereplic = A quantitative high throughput screen for small molecules that induce DNA re-replication in SW480 colon adenocarcinoma cells | SW480 DNA re-replication, Hoechst DNA content imaging, 48 h | Potency, µM (titrated, usually from 46.1 µM), without a hit: top-dose re-replication activation, hits mostly activators | hit rate 1.8% among 340,000; further: potency means the concentration at half of the fitted maximal effect; % of control where 0% means no effect; nearly all actives have a fitted effect of over 55% in size
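Readout is total intensity of Hoechst-stained nuclei, excited at 405 nm and collected at 500-530 nm. Compound treatment lasted 48 hr at 37 C in 5% CO2 before staining.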
KCNH2 3.1 inh = qHTS for Inhibitors of KCHN2 3.1: Mutant qHTS; hit rate 0.95% among 340,000; AID 720553, 2013; activity change, % (tested at about 1.8 µM); Potassium voltage-gated channel subfamily H member 2, brain isoform KCNH2 3.1 (human); U2OS KCNH2 3.1, thallium flux FluxOr; hits give low values;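 active means maximum activity change below -70%; inconclusive means maximum activity change from -70% to -50%; inactive means maximum activity change above -50%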;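 further: thallium influx rate constant from kinetic fluorescence after stimulation buffer; on the % scale 0 is the no-effect control and ±100 the full control effect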
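We transduce U2OS cells with the mutant 3.1 virus, culture them overnight, load FluxOr with Red40 quencher for 45 min, then add stimulation buffer and read kinetically for 2 min to derive a normalized rate constant.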
MCF10A rerep = A quantitative high throughput screen for small molecules that induce DNA re-replication in MCF 10a normal breast cells | MCF 10A DNA re-replication, Hoechst nuclear intensity, 48 h | Potency, µM (titrated, usually from 46.1 µM), for inactives: top-dose activity, positive = re-replication, hits mostly activators | hit rate 2.9% among 350,000; further: potency means the concentration at half of the fitted maximal effect; % of control where 0% means no effect; nearly all actives have a fitted effect of over 50% in size
KCNH2 WT inh = qHTS for Inhibitors of KCHN2 3.1: Wildtype qHTS | Voltage-gated inwardly rectifying potassium channel KCNH2 (Homo sapiens), Q12809 | U2OS, BacMam KCNH2, thallium flux FluxOr; hits give low values | activity change, % at 1.84 µM | hit rate 0.37% among 340,000;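 active means maximum activity change below -70%; inconclusive means maximum activity change between -70% and -50%; inactive means maximum activity change above -50%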; further: on the % scale 0 is the no-effect control and ±100 the full control effect
Target sequence (Q12809 whole entry, looked up): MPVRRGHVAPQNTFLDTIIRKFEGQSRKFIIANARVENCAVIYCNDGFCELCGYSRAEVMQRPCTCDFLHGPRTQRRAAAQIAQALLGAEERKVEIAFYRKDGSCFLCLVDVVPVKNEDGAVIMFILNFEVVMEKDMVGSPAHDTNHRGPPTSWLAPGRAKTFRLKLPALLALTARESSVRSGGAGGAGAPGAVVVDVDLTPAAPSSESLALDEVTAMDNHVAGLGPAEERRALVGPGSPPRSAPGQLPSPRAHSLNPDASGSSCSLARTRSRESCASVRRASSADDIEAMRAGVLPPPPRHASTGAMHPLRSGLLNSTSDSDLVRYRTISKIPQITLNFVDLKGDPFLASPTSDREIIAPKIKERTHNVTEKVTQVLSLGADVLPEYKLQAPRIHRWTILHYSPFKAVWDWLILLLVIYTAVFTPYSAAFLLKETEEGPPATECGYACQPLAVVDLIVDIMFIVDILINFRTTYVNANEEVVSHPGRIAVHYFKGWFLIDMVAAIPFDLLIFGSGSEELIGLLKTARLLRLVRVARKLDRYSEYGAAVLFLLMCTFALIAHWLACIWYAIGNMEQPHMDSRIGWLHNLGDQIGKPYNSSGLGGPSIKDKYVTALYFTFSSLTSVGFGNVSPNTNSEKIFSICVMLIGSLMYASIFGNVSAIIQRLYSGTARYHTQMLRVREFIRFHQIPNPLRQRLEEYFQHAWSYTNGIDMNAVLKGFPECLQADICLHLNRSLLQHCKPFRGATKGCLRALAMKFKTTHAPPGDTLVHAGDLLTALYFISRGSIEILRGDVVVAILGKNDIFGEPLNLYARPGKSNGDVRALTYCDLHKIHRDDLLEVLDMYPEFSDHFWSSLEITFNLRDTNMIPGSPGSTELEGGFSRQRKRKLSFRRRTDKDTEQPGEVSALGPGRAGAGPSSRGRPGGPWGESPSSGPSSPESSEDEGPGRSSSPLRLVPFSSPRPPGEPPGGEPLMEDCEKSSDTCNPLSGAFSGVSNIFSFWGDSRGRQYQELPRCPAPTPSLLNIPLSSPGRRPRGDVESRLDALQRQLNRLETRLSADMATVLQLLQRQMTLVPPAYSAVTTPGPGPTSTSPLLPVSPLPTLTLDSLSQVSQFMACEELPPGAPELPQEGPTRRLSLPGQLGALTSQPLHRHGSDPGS
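U2OS cells transduced with wild-type KCNH2 virus are loaded with FluxOr dye for 45 min, and thallium flux is measured in kinetic reads before and after stimulation buffer. Rate constants are normalized to DMSO controls.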
KB-3-1 tox = qHTS assay for MDR1-selective chemotherapeutics: Primary screen using the parental adenocarcinoma cell KB-3-1; KB-3-1 viability, CellTiter-Glo ATP luminescence, 72 h; Potency, µM (highest dose often 46.1 µM), hits mostly cytotoxic; hit rate 1.4% among 400,000; AID 1347075, 2019; further: potency means the concentration at half of the fitted maximal effect; on the % scale 0 is the no-effect control and ±100 the full control effect; nearly all actives have a fitted effect of over 60% in size
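Cytotoxicity in the drug-sensitive parental line KB-3-1 was scored as loss of CellTiter-Glo luminescence following 72 h incubation with compound. Values come from curve fitting of normalized concentration-response data.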
KB-V1 cytotox = qHTS assay for MDR1-selective chemotherapeutics: Primary screen using the drug-selected MDR subline cells KB-V1; Potency, µM (highest dose often 46.1 µM), actives largely listed as cytotoxic; hit rate 3.4% among 400,000; AID 1347076, 2019; KB-V1 MDR cells viability, CellTiter-Glo, 72 h; further: potency means the concentration at half of the fitted maximal effect; on the % scale 0 is the no-effect control and ±100 the full control effect; nearly all actives have a fitted effect of over 60% in size
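KB-V1, DMEM (no phenol red) + 10% FBS; cpd pin-transferred, titration series; 72 h, 37 degrees C; CellTiter-Glo, luminescence. Data normalized, curve-fit.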
Numbers without * were called inactive; i = inactive; ? = inconclusive; . = not tested or not shown; [ ] = dose if it differs, or a comment. This is a sample that favours compounds with a hit; in the whole collection about 7.6% have one here. Unless noted, the call rests on the fitted dose curve; in most records, active means well fitted curve in the direction sought with a large enough effect; inconclusive means small, poorly fitted or top-dose-only effect, or another doubt; inactive means no such curve, though single readings can be large; an effect the other way counts as inactive or inconclusive.

SMILES	SW480 rereplic	KCNH2 3.1 inh	MCF10A rerep	KCNH2 WT inh	KB-3-1 tox	KB-V1 cytotox
CCCn1ccc2c(OCC(=O)Nc3ccc(C(F)(F)F)cc3)cccc2c1=O	.	.	.	.	i	i
COc1ccc(-c2noc(CN(C)C(=O)c3ccoc3C)n2)cc1OC	-1%	-7	11%	2	i	i
Cc1ccccc1C(=O)NC1CCN(Cc2nnnn2Cc2ccc(F)cc2)CC1	-6%	10	2%	15	i	21µM*
CCNC(=O)C(=O)Nc1ccc2c(c1)N(S(=O)(=O)c1cccs1)CCC2	?	-7	29%	-13	i	?
COc1ccccc1NC(=O)c1ccccc1NC(=O)c1ccccc1	.	.	.	.	i	i
COc1ccc(C(C[N+](=O)[O-])c2c(-c3ccccc3)cc3ccccn23)c(OC)c1 (stereo not drawn)	?	-16	16µM*	-2	?	?
O=C(NNC(=O)c1cc(Br)ccc1O)c1csc(N2CCOCC2)n1	4.1µM*	-12	-1%	-1	?	?
O=C(On1c(-c2ccccc2)nc2ccccc2c1=O)c1ccco1	?	-2	?	-6	i	i
O=c1c2cc(N3CCOCC3)ccc2[nH]c(=S)n1Cc1ccccc1Cl	?	-12	23µM*	9	i	i
CC(CCc1ccccc1)NC(=O)CCNC(=O)Cn1ccc2ccccc2c1=O (stereo not drawn)	?	-3	-35%	-2	i	i
CCc1ccc(N=C2NC(=O)/C(=C/c3ccc(OCC(=O)O)c(OC)c3)S2)cc1	-3%	9	-3%	-15	i	i
CC1CC(C)(C)NC(=S)N1CCC(=O)N1c2ccccc2CC1C (stereo not drawn)	-48%[1.84 µM]	-37	?	-15	i	i
Nc1ncnc2oc(-c3ccco3)c(-c3ccco3)c12	-3%	-3	6%	3	i	21µM*
Cc1nn(-c2ccc3ccccc3c2)c(=O)c2ccccc12	11%	2	24%	2	i	i
CC(C)(CC(=O)O)CC(=O)N1CCN(c2cc(C(F)(F)F)nc3ccccc23)CC1	-14%	-12	5%	15	i	i
CN(CC(=O)NCC1CCCO1)S(=O)(=O)c1ccc(Br)cc1 (stereo not drawn)	-11%	-15	-2%	-8	i	i
Cc1ccc(NC(=O)NC2CCCc3ccccc32)cc1 (stereo not drawn)	44%	-9	3%	-5	?	i
CN(CC1CCCN(CCc2ccc(Cl)cc2)C1)C(=O)c1ccco1 (stereo not drawn)	2%	-79*	?	-37	i	?
N=c1n(CCN2CCCCC2)c2ccccc2n1CC(=O)c1cccs1	8.2µM*	-11	?	20	?	i
Cc1cc(C(=O)N/N=C/c2cccs2)no1	2%	2	1%	-9	i	i
O=C1CCN(Cc2ccc(O)cc2)CCN1[C@H](CO)c1ccccc1	1%	-118*	-3%	-3	i	i
CN(C1=C(NC(=O)c2ccc(Cl)cc2)C(=O)c2ccccc2C1=O)c1ccccc1	?	-98*	?	-153*	?	?
COc1ccccc1NC(=O)CSCc1ccc([N+](=O)[O-])cc1	?	-199*	-8%	-149*	i	i
CCOC(=O)C1=C(Nc2ccccc2)CC(C)(O)C(C(=O)OCC)C1c1ccccc1 (stereo not drawn)	0%	10	4%	-1	i	?
Cc1ccc(S(=O)(=O)N2CCOCC2)cc1NC(=O)CSc1nc2ccccc2c(=O)n1Cc1ccccc1	-1%	?	9%	-20	i	8.2µM*
Cc1ccc(Oc2cc(NC(=O)CCCn3nc([N+](=O)[O-])cc3C)cc([N+](=O)[O-])c2)cc1	0%	-4	-1%	-3	i	5.2µM*
Clc1cccc(C[n+]2cc(-c3ccccc3)n3c2CCC3)c1	-33%	-2	17%	2	9.2µM*	i
